The record followed here is PubChem BioAssay (NCATS).

Results filed as inconclusive are left out. A call without a number means that no potency is given here. The source made the active and inactive calls. The call rests on the fitted dose curve; in most records, active means well fitted cell-killing curve with a large enough effect; inconclusive means small, poorly fitted or top-dose-only effect; inactive means flat fitted curve, though single readings scatter.

The nature of the experiment: Cell Viability - LYMP2-021 (AID 974).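 Further: compound exposure lasts 24 hours at 37 °C; nearly all actives have a fitted effect of over 55% in size.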 As to conditions: LYMP2-021 lymphoblastoid cells viability; series mostly up to 92.2 µM. From the text: NIH Chemical Genomics Center [NCGC]
NIH Molecular Libraries Screening Centers Network [MLSCN]
National Institutes of Environmental Health Sciences [NIEHS]
National Toxicology Program [NTP]
We have developed a 1536-well cell-based assay for quantitative high throughput screening (qHTS) against a number of cell lines to determine in vitro cytotoxicity of small molecules. This particular assay uses a human lymphoblastoid cell line (LYMP2-021) purchased from Coriell Institute for Medical Research.
NCGC Assay Protocol Summary:
The CellTiter-Glo luminescent cell viability assay (Promega) is a homogeneous method to measure the number of viable cells in culture. The end point readout of this assay is based on quantitation of intracellular ATP, an indicator of metabolic activity, using the luciferase reaction. Luciferase catalyzes the oxidation of beetle Luciferin to oxyluciferin and light in the presence of ATP. The luminescent signal is proportional to amount of ATP present.
Using the CellTiter-Glo luminescent cell viability assay, the amount of cellular ATP was measured in the lymphoblastoid cell line with complete culture medium following compound treatment for 24 hours. The assay was performed in opaque white Kalypsys 1536-well plates. In the screen, tetraoctylammonium bromide was used as positive control. Library compounds were measured for their ability to cause acute toxicity in the cell line, as reflected by a decrease in intracellular ATP levels, in a concentration-dependent manner. […] AC50 values were determined from concentration-response data modeled with the standard Hill equation.
qHTS protocol for CellTiter Glo lymphoblastoid cellular assay
[Step] [Parameter] [Value] [Description]
1. Reagent; 5 uL; 2500 lymphoblastoid cells/well
2. Time; 5 hr; 37 C incubation
4. Controls; 23 nL; Tetraoctylammonium bromide 6.4pM to 92 uM
5. Time; 24 hr; 37 C incubation
6. Reagent; 5 uL; CellTiter Glo reagent
7. Time; 30 min; Room Temperature
8. Detection; Luminescence; Viewlux plate reader
Keywords: cell viability, cytotoxicity, lymphoblastoid cell line, luminescence, NTPHTS, NTPHTS_NCGC, NIEHS, DSSTox, MLSMR, MLSCN, NIH Roadmap, qHTS, NCGC
With `CC(C)(C)c1ccccc1O`, the Potency entry is “inactive”.

`CCOC(=O)CC(SP(=O)(OC)OC)C(=O)OCC` (stereo not given): the Potency entry was “inactive”.

In the case of `BrCCc1ccccc1`, the Potency result is “inactive”.

`CCCCCCCCCCCOC(=O)c1ccccc1C(=O)OCCCCCCCCCCC`: the Potency entry was “inactive”.

Regarding `Nc1c(Br)cc([N+](=O)[O-])cc1[N+](=O)[O-]`, the Potency result was “inactive”.

Consider `Nc1ccc([N+](=O)[O-])cc1[N+](=O)[O-]`, for which the Potency entry was “inactive”.

Turning to `CC1CC(=O)O1` (stereo not given), the Potency result was “inactive”.

With `N#CC(O)c1ccccc1` (stereo not given), the Potency entry was “inactive”.

On to `COC(=O)Nc1cccc(OC(=O)Nc2cccc(C)c2)c1`, for which the Potency result is “inactive”.

Take `BrC(Br)Br`: the Potency result is “inactive”.

With `CC(C)[C@]12CC(=O)[C@H](C)[C@H]1C2`, the Potency entry was “inactive”.

With `CCCBr`, the Potency entry is “inactive”.

As to `ClP(Cl)(Cl)(Cl)Cl`, the Potency result is “inactive”.

Turning to `Nc1cccc(Cl)c1`, the Potency result is “inactive”.

With `CC(C)(OOC(C)(C)c1ccccc1)c1ccccc1`, the Potency entry was “inactive”.

For `C=CC(=O)OC`, the Potency entry is “inactive”.

For `O=[N+]([O-])c1ccc(Cl)c(Cl)c1Cl`, the Potency result was “inactive”.

`Cc1cc(-c2ccc(N)c(C)c2)ccc1N`: the Potency entry is “inactive”.

Turning to `C=CC(=O)OCCN(C)C`, the Potency entry was “inactive”.

For the compound `CCOC(=O)CBr`, the Potency entry is “inactive”.

As to `O=[N+]([O-])c1cccc2c([N+](=O)[O-])cccc12`, the Potency entry was “inactive”.

Turning to `CCOC(=O)C1OC1(C)c1ccccc1` (stereo not given), the Potency result was “inactive”.

With `OCCCCO`, the Potency result was “inactive”.

Take `Cc1ccc(OP(=O)(Oc2ccc(C)cc2)Oc2ccc(C)cc2)cc1`: the Potency entry was “inactive”.

With `Cc1ccc(N)cc1Cl`, the Potency entry is “inactive”.

Take `Nc1ccc(Cc2ccc(N)cc2)cc1`: the Potency result was “inactive”.

In the case of `ClCCOCCCl`, the Potency entry was “inactive”.

In the case of `O=C(Cc1ccccc1)OCc1ccccc1`, the Potency entry was “inactive”.

For `OCC(Cl)CCl` (stereo not given), the Potency result was “inactive”.

As for `C=C(Cl)CCl`, the Potency result was “inactive”.

Consider `Oc1cccc(Cl)c1Cl`, for which the Potency result is “inactive”.

Regarding `O=[N+]([O-])c1ccc(O)c([N+](=O)[O-])c1`, the Potency result is “inactive”.

As for `c1ccc(NNc2ccccc2)cc1`, the Potency result was “inactive”.

For `NNC(N)=S`, the Potency result is “inactive”.

`CCBr`: the Potency result was “inactive”.

Turning to `ClCC(Br)CBr` (stereo not given), the Potency entry was “inactive”.

For `CN(C)N=O`, the Potency result is “inactive”.

Turning to `CCOP(=O)(OCC)OCC`, the Potency entry is “inactive”.

On to `COc1cc(-c2ccc(N)c(OC)c2)ccc1N`, for which the Potency result was “inactive”.

`FC(Cl)(Cl)Cl`: the Potency entry was “inactive”.
